Assay outcomes from PubChem.
Only some compounds are listed: those with a hit (about 21% of all), similar ones and a draw of the others.
NS1 function inh – inhibitors of influenza NS1 protein function; Potency, µM (doses to about 46.1 µM); 270,000 compounds, 0.4% hits; AID 2326; calls by dose curve; also: actives are rising curves; nearly all actives have a fitted effect of over 50% in size
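A cell-based growth assay was used: compounds that relieve NS1-induced slow growth of budding yeast raise OD600. Assay medium was yeast nitrogen base with ammonium sulphate and -URA supplement, pH 6.0, with 2% galactose.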
Giardia FBPA inh – Giardia lamblia aldolase inhibition; purified Giardia FBPA; 290,000 compounds, 0.71% hits; Potency, µM (series often up to 59.6 µM), usual class: inhibitors; AID 2451; also: nearly all actives have a fitted effect of over 55% in size
Target sequence (A8B2U2 whole entry, looked up): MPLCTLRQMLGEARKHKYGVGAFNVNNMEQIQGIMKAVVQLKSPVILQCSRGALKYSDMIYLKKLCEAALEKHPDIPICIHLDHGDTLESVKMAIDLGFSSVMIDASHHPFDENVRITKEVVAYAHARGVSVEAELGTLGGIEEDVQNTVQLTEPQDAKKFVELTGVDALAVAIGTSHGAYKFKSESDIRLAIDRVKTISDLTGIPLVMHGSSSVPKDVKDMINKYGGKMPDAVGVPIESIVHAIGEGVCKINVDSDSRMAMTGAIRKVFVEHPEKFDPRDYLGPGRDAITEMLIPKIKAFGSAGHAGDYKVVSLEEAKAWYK
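Giardia FBPA (40 nM reagent) was preincubated 10 min at RT with compound (up to 57.5 uM final), then substrate plus GAPDH/TPI/NAD/arsenate coupling system with diaphorase/resazurin was added; resorufin fluorescence (525/598 nm) was read after 20 min.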
Pf growth 96h – P. falciparum growth inhibition at 96 hour, primary screen for plastid delayed-death inhibitors; P. falciparum luciferase reporter growth, 96 h; Potency, µM (doses to about 28.7 µM), usual class: inhibitors; 320,000 compounds, 6.9% hits
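Cell-based qHTS: luciferase-tagged P. falciparum in erythrocytes (2% hematocrit, 0.05% parasitemia final) incubated with compounds for 96 hours, 37 C, 5% CO2; luciferase detection reagent then added and luminescence measured.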
Cycloheximide cs – counter-screen hit for Shiga toxin inhibitors, cycloheximide; 300,000 compounds, 12% hits; cell reporter, cycloheximide protein synthesis inhibition counterscreen; max response, %; AID 2314; in the data active = max response mostly above about 13%, no sharp cut-off; inactive = mostly below about 14%; also: read at 38.3 µM for the half of the compounds with a filed dose
Pf growth 48h – P. falciparum growth inhibition at 48 hours (one generation); Potency, µM (series often up to 28.7 µM), actives largely listed as inhibitors; P. falciparum luciferase growth in erythrocytes, 48 h; AID 504832; 310,000 compounds, 5.9% hits
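Here the parasites carry a stable luciferase gene and grow inside erythrocytes in Albumax-based RPMI medium with compound for one erythrocytic cycle. Activity is scored as loss of luminescent signal.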
Shiga inhibitor – Shiga toxin inhibition; Vero cells, Shiga toxin protein synthesis inhibition reporter; inhibition, % at 38.7 µM; 290,000 compounds, 9.2% hits; AID 2315; in the data active = inhibition mostly above about 28%, no sharp cut-off; inactive = mostly below about 43%
Hits are given with their value; [ ] = another dose, or the depositor's remark. Unless noted, calls follow the shape of the dose curve; as a rule, active = well fitted curve in the direction sought with a large enough effect; inconclusive = small, poorly fitted or top-dose-only effect, or another doubt; inactive = no such curve, though single readings can be large; an effect the other way counts as inactive or inconclusive.

Screening O=S(=O)(c1ccccc1)N1CCC2(CCCN(c3ncccn3)C2)CC1 returned Giardia FBPA inh inactive.
For CC(OC(=O)CN1C(=O)c2ccccc2C1=O)C(=O)N(C)c1ccccc1 (stereo unspecified) the results were Pf growth 96h inactive and Pf growth 48h inactive.
Screening Cc1ccc(C)c(NC(=O)CN(C)C(=O)c2oc3c(Cl)cccc3c2C)c1 returned Pf growth 96h 2.9µM and Pf growth 48h 4.1µM.
For COCCn1c(C)cc(C(=O)CSc2nnnn2C2CCCC2)c1C the results were Pf growth 96h inactive and Pf growth 48h inactive.
For O=C(CCS(=O)(=O)c1cc(Br)cc2c1N(C(=O)C1CC1)CC2)N1CCN(c2ccccn2)CC1 the results were NS1 function inh inactive, Giardia FBPA inh inactive, Pf growth 96h inactive, Cycloheximide cs inactive, Pf growth 48h inconclusive and Shiga inhibitor inactive.
CCOC(=O)CCn1nnc(N)n1 was read as NS1 function inh inactive, Giardia FBPA inh inactive, Pf growth 96h 10µM, Cycloheximide cs inactive, Pf growth 48h inactive and Shiga inhibitor inactive.
For CCOc1cccc(N2C(=O)CC(N3CCN(c4nc5ccccc5s4)CC3)C2=O)c1 (stereo unspecified) the results were NS1 function inh inactive, Giardia FBPA inh inactive, Pf growth 96h inconclusive, Cycloheximide cs inactive, Pf growth 48h inconclusive and Shiga inhibitor inactive.
For CCN(CC(=O)NCc1cccs1)C(=O)/C=C/c1ccc(OC)c(OC)c1 the results were Pf growth 96h inactive and Pf growth 48h inactive.
CCCN(CC(=O)Nc1ccccc1C)C(=O)C1CCN(c2ncnc3sc(C)c(C)c23)CC1 was read as Pf growth 96h 7.38µM and Pf growth 48h inconclusive.
For COc1ccc(OC)c(N/C=C/C(=O)c2ccc(OC)c(OC)c2)c1 the results were NS1 function inh inactive, Giardia FBPA inh inactive, Pf growth 96h inconclusive, Cycloheximide cs 15, Pf growth 48h inconclusive and Shiga inhibitor inactive.
O=C(CCC(=O)Nc1ccccc1Cl)NNC(=O)NC1CCCCC1 was read as NS1 function inh inactive, Pf growth 96h inactive, Cycloheximide cs inactive, Pf growth 48h inactive and Shiga inhibitor inactive.
CNC(=S)N/N=C/c1c(C)nn(-c2ccccc2)c1Cl was read as NS1 function inh inactive, Giardia FBPA inh inactive, Cycloheximide cs 35, Pf growth 48h inactive and Shiga inhibitor 61.
COc1ccc(-n2c(C)cc(C3=NNC(=NC4CC4)SC3)c2C)cc1 was read as Giardia FBPA inh inactive, Pf growth 96h inactive, Cycloheximide cs 40, Pf growth 48h inconclusive and Shiga inhibitor 85.
`C/C(=N\NC(=O)c1ccccc1)c1ccccc1F` gave NS1 function inh inactive, Giardia FBPA inh inactive, Pf growth 96h inactive, Cycloheximide cs 25.6, Pf growth 48h inactive and Shiga inhibitor 86.6.
COc1ccc(C(=O)Nc2cc(Cl)cc(Cl)c2)c(OC)n1 was read as NS1 function inh inactive, Giardia FBPA inh inactive, Pf growth 96h inactive, Cycloheximide cs inactive, Pf growth 48h inactive and Shiga inhibitor inactive.
CCOC(=O)/C(=N\Nc1ccccc1Cl)N1CCN(Cc2ccccc2)CC1 was read as NS1 function inh inactive, Giardia FBPA inh inactive, Pf growth 96h inconclusive, Cycloheximide cs 21, Pf growth 48h inactive and Shiga inhibitor inactive.
For CCOC(=O)c1csc(N/N=C2\CCCc3ccccc32)n1 the results were NS1 function inh inactive, Giardia FBPA inh inactive, Pf growth 96h inconclusive, Cycloheximide cs 12 and Shiga inhibitor 33.
For Cc1ccc(-c2nc3ccc(NS(=O)(=O)c4ccccc4)cc3[nH]2)o1 the results were NS1 function inh inactive, Giardia FBPA inh inactive, Pf growth 96h inactive, Cycloheximide cs 66 and Shiga inhibitor 130.
For N#Cc1c2ccc([N+](=O)[O-])cc2[n+]([O-])n1-c1ccccc1 the results were Pf growth 96h 10.4µM and Pf growth 48h 11.7µM.
`Cc1c(C(=O)/C=C/N(C)C)nnn1-c1ccc(F)c(Cl)c1` gave NS1 function inh inactive, Giardia FBPA inh inactive, Pf growth 96h inactive, Cycloheximide cs 33, Pf growth 48h inactive and Shiga inhibitor 76.
For O=C(c1ccccc1)N1CCN(C(=O)C2CC2)CC1 the results were NS1 function inh inactive, Giardia FBPA inh inactive, Pf growth 96h inactive, Cycloheximide cs inactive, Pf growth 48h inactive and Shiga inhibitor inactive.
COc1cc2c3cc1Oc1c(O)c(OC)cc4c1[C@@H](Cc1ccc(cc1)Oc1cc(ccc1O)C[C@H]3N(C)CC2)N(C)CC4 was read as NS1 function inh inactive.
Screening COc1ccc(NC(=O)c2ccco2)c(OC)c1 returned NS1 function inh inactive, Giardia FBPA inh inactive, Pf growth 96h inconclusive, Cycloheximide cs 42, Pf growth 48h inactive and Shiga inhibitor 74.
Screening O=C(NCc1cn(-c2ccccc2)nc1-c1ccccc1)c1cccc([N+](=O)[O-])c1 returned NS1 function inh inactive, Giardia FBPA inh inactive, Pf growth 96h inactive, Cycloheximide cs 13.5, Pf growth 48h inconclusive and Shiga inhibitor inactive.
`N/C(=N\OC(=O)C1CCCCC1)c1cccnc1` gave NS1 function inh inactive, Giardia FBPA inh inactive, Pf growth 96h inactive, Cycloheximide cs inactive, Pf growth 48h inactive and Shiga inhibitor inactive.
For CN1CCN(c2ncc3ncc(=O)n(-c4ccccc4)c3n2)CC1 the results were Giardia FBPA inh inactive.
Screening O=C(CCl)NC1CCCc2ccccc21 (stereo unspecified) returned NS1 function inh inactive, Giardia FBPA inh inactive, Pf growth 96h inactive, Cycloheximide cs inactive, Pf growth 48h 12µM and Shiga inhibitor inactive.
Screening CC(=O)Nc1scc(C)c1-c1nc2ccccc2s1 returned NS1 function inh inactive, Giardia FBPA inh inactive, Pf growth 96h inactive, Cycloheximide cs inactive, Pf growth 48h inconclusive and Shiga inhibitor inactive.
For CCCN(CC(=O)Nc1ccccc1C)C(=O)C1CC(=O)N(c2ccc(CC)cc2)C1 (stereo unspecified) the results were Pf growth 96h inconclusive and Pf growth 48h inactive.
For CN(C)S(=O)(=O)c1cccc(C(=O)Nc2cc(Cl)cc(Cl)c2)c1 the results were NS1 function inh inactive, Giardia FBPA inh inactive, Cycloheximide cs inactive, Pf growth 48h inactive and Shiga inhibitor inactive.
Screening Cc1ccc(S(=O)(=O)N2CCOCC2)cc1NC(=O)CNCc1ccccc1Cl returned Pf growth 96h inactive and Pf growth 48h inconclusive.
Screening O=C(OCCOc1cccc(Cl)c1)c1ccc2ncsc2c1 returned NS1 function inh inactive, Giardia FBPA inh inactive, Pf growth 96h inactive, Cycloheximide cs 17.1, Pf growth 48h inactive and Shiga inhibitor inactive.
Screening CC1CCCN(C2=NC(=O)/C(=C/c3cn(-c4ccccc4)nc3-c3cccc(S(=O)(=O)N(C)C)c3)S2)C1 (stereo unspecified) returned NS1 function inh inactive, Giardia FBPA inh inactive, Pf growth 96h 1.7µM, Cycloheximide cs inactive, Pf growth 48h inconclusive and Shiga inhibitor inactive.
